# This is part of a sample that, as a whole, favours compounds with a hit. Of some 83,000 tested, about 20% had one in any assay.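 Negative percent growth values reflect cell death: -40 means 40% of the cells present at the start died, and -100 means all died.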 Unmarked numbers belong to inactive results. Calls of active or inactive are those of the source. The calls were made as follows: active = growth percent below 10; inactive = the rest.
# Columns and labels:
# Test in all cases: NCI-60 one-dose screen, 48 h (100 = growth as untreated, 0 = no growth, -100 = all killed)
# Settings in all cases: 10 µM unless noted
# SR leukemia = system: SR leukemia
# RPMI-8226 leukemia = system: RPMI-8226 leukemia
# OVCAR-8 ovarian = system: OVCAR-8 ovarian
# OVCAR-5 ovarian = system: OVCAR-5 ovarian
# OVCAR-4 ovarian = system: OVCAR-4 ovarian
# SK-OV-3 ovarian = system: SK-OV-3 ovarian
# IGROV1 ovarian = system: IGROV1 ovarian
# OVCAR-3 ovarian = system: OVCAR-3 ovarian
# HS 578T breast = system: HS 578T breast
# NCI/ADR-RES ovarian = system: NCI/ADR-RES ovarian
SMILES,growth (SR leukemia),growth (RPMI-8226 leukemia),growth (OVCAR-8 ovarian),growth (OVCAR-5 ovarian),growth (OVCAR-4 ovarian),growth (SK-OV-3 ovarian),growth (IGROV1 ovarian),growth (OVCAR-3 ovarian),growth (HS 578T breast),growth (NCI/ADR-RES ovarian)
CC1Cc2c(Cl)ncnc2N(C)c2ccc(F)cc21 (stereo not given),95.3%,98.4%,91.9%,99.9%,95.4%,89.6%,105%,106%,64.1%,101%
CN(C)CCCC1(c2ccc(F)cc2)OCc2cc(-c3cccc4[nH]ccc34)ccc21 (stereo not given),-14.9% (active),39.7%,20.5%,70.1%,30.9%,52.5%,20.2%,31%,31.7%,25.9%
O=C1/C(=C/c2ccc(F)cc2)COc2ccc(O)c(O)c21,18.9%,-2.78% (active),6.23% (active),1.54% (active),43%,69.1%,-21.8% (active),-2.58% (active),21.5%,1.04% (active)
CCOC(=O)C#Cc1c(C(=O)OCC)nnn1[C@@H]1O[C@H](CO)[C@H]2OC3(CCCCC3)O[C@H]21,-8.98% (active),14.2%,95.3%,105%,56%,98.1%,96%,4.07% (active),89.7%,100%
NC(=O)CCC(C(=O)O)N1C(=O)c2ccc(O)cc2C1=O (stereo not given),139%,82.1%,106%,131%,123%,-100% (active),105%,97.6%,107%,132%
CCOC(=O)c1cc2c(=O)oc3ccccc3c2oc1=O,-26% (active),84.7%,102%,100%,96.4%,102%,103%,112%,100%,112%
CN(C)CCNc1nc2c3cc(Cl)ccc3nn2c2ccccc12,16.9%,50.8%,36.1%,65.7%,55.6%,57.4%,39.2%,57.8%,68.8%,36.5%
Cc1ccc(/C=N/Nc2nc(Nc3ccccc3)nc(-n3nc(C)cc3C)n2)cc1,36.2%,32.9%,21.6%,59.5%,27.6%,69.3%,5.33% (active),14.3%,78.9%,13.1%
CN(C)CCCn1c2c(c3ncccc3c1=O)C(=O)c1ccccc1-2,15.2%,38.2%,31.3%,46.5%,61.8%,69.6%,43.8%,57.4%,75.8%,42.7%
COc1cc(-n2cc(-c3cc(O)c(C/C=C(\C)CCC=C(C)C)c(O)c3)nn2)cc2c1O[C@]1(C)CC[C@@H](O)C(C)(C)[C@H]1C2,4.49% (active),-17.8% (active),16.4%,29.6%,37.9%,34.8%,23.8%,-19.6% (active),19.6%,17.3%
Clc1ccc(Sc2cnc(-c3ccccc3)o2)cc1,90%,89.7%,99.2%,98.8%,95.8%,101%,97%,97.5%,99.1%,108%
CN(C)CC(=O)Nc1ccc2ncnc(Nc3ccc(Oc4cccc(C(F)(F)F)c4)c(Cl)c3)c2c1,-1.46% (active),31.2%,55.5%,82.6%,51.5%,19.7%,8.24% (active),42.5%,79.1%,54.3%
COc1ccc2c(O)c(/C=C3\N=Nc4ccccc43)oc2c1C[C@@H]1CCNC[C@H]1F,-38.5% (active),91.9%,0.196% (active),67.8%,64.9%,90.5%,76.4%,94%,60.3%,72.1%
CSc1nnc(-c2cnn3c2NC(c2ccccc2)C3)n1-c1ccc(C(F)(F)F)cc1 (stereo not given),17.2%,56.9%,79.4%,84.7%,59.1%,69.4%,69.8%,37.6%,64.7%,56%
C=CCc1c(O)c(C(=O)/C=C/c2ccc(Cl)cc2)c(OC)c2ccoc12,17.7%,8.82% (active),42.6%,100%,57.3%,66.4%,43.3%,32.8%,81%,39.1%
O=C1c2ccc3c4ccc5c6c(ccc(c7ccc(c2c37)C(=O)N1CCC[P+](c1ccccc1)(c1ccccc1)c1ccccc1)c64)C(=O)N(CCC[P+](c1ccccc1)(c1ccccc1)c1ccccc1)C5=O,35.9%,21.3%,50.4%,74.1%,75.9%,91.7%,29.6%,37.4%,81.2%,97.2%
N#CC1C=CN(CC(N)=O)c2ccc3cccnc3c21 (stereo not given),85.1%,90%,98.1%,98.9%,98.6%,97.1%,101%,109%,96.2%,105%
C/C(=C(/c1ccc(Cl)cc1)c1ccc(OCCN2CCCC2)cc1)c1ccc(Cl)cc1,4.02% (active),57.8%,88.8%,88.9%,95.1%,108%,81.1%,88.3%,90.9%,90.4%
CCN(c1ccc(Cl)cc1)c1nc(-c2ccc([N+](=O)[O-])cc2)cs1,83.4%,91.5%,103%,103%,92.7%,95.7%,73%,102%,87%,101%
CC(C)(C)c1cc(-c2nc3ccc(N4CCN(S(C)(=O)=O)CC4)cc3[nH]2)cc(C(C)(C)C)c1O,56.2%,79.5%,78.9%,105%,88.6%,79.5%,96.4%,98.8%,86.4%,93.1%
COc1ccc(-c2nnc(-c3ccc4c(c3)nc(-c3ccncc3)n4C3CCCCC3)o2)cc1,46.6%,34.1%,53.5%,102%,61.1%,80.4%,73.7%,67.3%,68.6%,56.9%
CCSc1nc(NC)c2cc(-c3ccc(C(F)(F)F)cc3)ccc2n1,94%,94.8%,102%,104%,96.2%,96.1%,97.2%,110%,101%,106%
CC(=O)OC[C@]12CCC(C)(C)C[C@H]1[C@@]1(O)[C@H](O)C[C@@H]3[C@@]4(C)CCCNC(C)(C)[C@@H]4CC[C@@]3(C)[C@]1(C)CC2,99.3%,107%,111%,102%,120%,111%,107%,119%,110%,113%
CS(=O)(=O)c1cccc(-c2c(-c3cccc(OS(N)(=O)=O)c3)nc3sccn23)c1,85.1%,113%,95.2%,99.8%,101%,121%,97.9%,106%,103%,103%
COc1ccc(-c2csc(N(C(=O)N3CCN(c4cc5c(cc4F)c(=O)c(C(=O)O)cn5C4CC4)CC3)c3ccccc3)n2)cc1,10.4%,16%,15.5%,12.8%,33.3%,21.8%,17.1%,8.09% (active),40.3%,11.8%
Oc1c(Cl)cc(Cl)c2ccc(Cn3cc(-c4ccc(C(F)(F)F)cc4)nn3)nc12,-16.8% (active),0.831% (active),70.7%,88.7%,62.2%,104%,78.9%,-16.1% (active),87.7%,100%
